# Active and inactive are the calls of the source. Unless noted, how the calls were made is not given here.
# Experiments:
# [1] = A549 cell viability effects, profiling panel, calcein-AM fluorescence, 48 h, basal (AID 1162); details: higher = more signal; further: test concentration not given here
# [2] = adipocyte viability effects, profiling panel, cell-based, 3T3-L1 adipocytes, calcein-AM fluorescence, 48 h, basal (AID 1163); details: 3T3-L1 adipocytes viability, higher = more signal; further: test concentration not given here
# [3] = HepG2 cell viability effects, profiling panel, calcein-AM fluorescence, 48 h, basal (AID 1164); details: higher = more signal; further: test concentration not given here
# [4] = MM1S cell viability effects, profiling panel, calcein-AM fluorescence, 48 h, basal (AID 1165); details: higher = more signal;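 further: viability of MM1S multiple myeloma cells under basal unstimulated conditions; test concentration not given here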
# [5] = basal RPMI8226 viability, no added stimulus, profiling panel, cell-based, calcein-AM fluorescence, 48 h, PK04 Diversity Set (AID 1166); details: RPMI8226 myeloma viability, higher = more signal;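 further: cells grown under basal conditions without added stimulus; test concentration not given here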
# [6] = basal HepG2 mitochondrial membrane potential changes, profiling panel, cell-based, JC-1 fluorescence, 24 h, 100 nL compound (AID 1167); details: higher = more signal; further: test concentration not given here
# [7] = basal 3T3-L1 adipocyte mitochondrial potential changes, profiling panel, cell-based, JC-1 fluorescence, 3T3-L1 adipocytes, 24 h, 100 nL compound (AID 1168); details: JC-1 mitochondrial fluorescence, higher = more signal, called active from +8 up or from −8 down; further: test concentration not given here
# [8] = basal RPMI8226 mitochondrial membrane potential changes, profiling panel, cell-based, JC-1 fluorescence, 24 h, 100 nL compound (AID 1169); details: RPMI8226 myeloma, JC-1 mitochondrial potential fluorescence, higher = more signal; further: test concentration not given here
# [9] = basal MM1S mitochondrial membrane potential changes, profiling panel, cell-based, JC-1 fluorescence, 24 h, 100 nL compound (AID 1170); details: higher = more signal; further: test concentration not given here
# [10] = A549 lung cancer cell viability effects, profiling panel, resazurin fluorescence, 24 h, PK04 Diversity Set (AID 1171); details: higher = more signal, called active from +8 up or from −8 down; further: test concentration not given here
# [11] = HepG2 liver cancer cell viability effects, profiling panel, resazurin fluorescence, 24 h, PK04 Diversity Set (AID 1172); details: higher = more signal; further: test concentration not given here
# [12] = basal S. cerevisiae growth modulation, no modifier, primary screen, OD600, strain BY4716, 24 h, basal condition (AID 1173); details: OD600, 24 h, higher = more signal, called active from +8 up or from −8 down
# [13] = MM1S myeloma cell viability, profiling panel, resazurin fluorescence, basal, 24 h, PK04 Diversity Set (AID 1174); details: higher = more signal, called active from +8 up or from −8 down;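 further: MM1S multiple myeloma cell line; test concentration not given here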
# [14] = target: Dihydroorotate dehydrogenase (quinone), mitochondrial (Plasmodium falciparum (isolate 3D7)) (UniProt Q08210); assay: PfDHODH enzyme inhibitors, primary screen, biochemical, C-terminal His tag, absorbance 600 nm (AID 1175); details: DCIP absorbance 600 nm, higher = more signal, called active from +8 up or from −8 down;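 further: recombinant parasite enzyme with a five histidine tag at its C terminus; test concentration not given here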
# Dihydroorotate dehydrogenase (quinone), mitochondrial (Plasmodium falciparum (isolate 3D7)), sequence (Q08210 whole entry, looked up): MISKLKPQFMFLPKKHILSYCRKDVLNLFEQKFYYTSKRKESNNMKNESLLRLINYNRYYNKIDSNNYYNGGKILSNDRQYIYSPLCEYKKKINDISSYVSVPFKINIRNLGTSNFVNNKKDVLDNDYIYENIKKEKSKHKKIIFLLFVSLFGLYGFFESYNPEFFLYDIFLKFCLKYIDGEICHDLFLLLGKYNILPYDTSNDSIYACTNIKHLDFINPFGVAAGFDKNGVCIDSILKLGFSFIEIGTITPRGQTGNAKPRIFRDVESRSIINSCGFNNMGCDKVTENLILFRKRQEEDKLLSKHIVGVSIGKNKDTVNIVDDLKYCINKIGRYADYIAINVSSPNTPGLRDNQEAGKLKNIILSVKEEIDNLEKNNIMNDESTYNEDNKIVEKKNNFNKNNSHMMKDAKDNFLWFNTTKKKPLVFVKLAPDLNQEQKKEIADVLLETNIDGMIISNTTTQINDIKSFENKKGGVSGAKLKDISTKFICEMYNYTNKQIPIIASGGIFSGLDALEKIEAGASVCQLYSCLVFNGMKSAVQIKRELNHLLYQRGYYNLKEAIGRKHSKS
# [15] = P. aeruginosa biofilm formation inhibitors, primary screen, strain PAO1, LB-PBS medium, absorbance 600 nm (AID 1176); further: test concentration not given here; details: P. aeruginosa PAO1 growth/biofilm, A600, 12 h; higher = more signal
# [16] = S. cerevisiae RM11-1a growth modifiers, primary screen, strain RM11-1a, OD600, basal, 24 h (AID 1177); details: OD600, 24 h, higher = more signal, called active from +8 up or from −8 down;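 further: cultures grown under basal conditions with no added stressor; test concentration not given here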
# [17] = E. coli acrAB mutant growth effects, primary screen, E. coli filamentation inducers, strain DRC39, OD650, 24 h (AID 1178); details: higher = more signal, called active from +8 up or from −8 down;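 further: growth measured as culture turbidity by optical density at 650 nm; test concentration not given here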
# [18] = E. coli acrAB mutant growth effects, primary screen, E. coli filamentation inducers, strain DRC39, OD650, 48 h (AID 1179);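 further: screen aims at cell division blockers that make cells filament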; details: E. coli DRC39 delta-acrAB growth, higher = more signal, called active from +8 up or from −8 down
# [19] = RPMI8226 myeloma cell viability, profiling panel, resazurin fluorescence, basal, 24 h, PK04 Diversity Set (AID 1180); details: higher = more signal;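 further: RPMI8826 multiple myeloma cell line at 5000 cells per well; test concentration not given here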
# [20] = target: E3 ubiquitin-protein ligase XIAP (Homo sapiens) (UniProt P98170); assay: XIAP binders, primary screen, biophysical, small-molecule microarray, fluorescence 635 nm (AID 1181); details: small-molecule microarray binding, higher = more signal;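 further: score merges 667 nm emission and signal to noise over triplicate slides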
# E3 ubiquitin-protein ligase XIAP (Homo sapiens), sequence (P98170 whole entry, looked up): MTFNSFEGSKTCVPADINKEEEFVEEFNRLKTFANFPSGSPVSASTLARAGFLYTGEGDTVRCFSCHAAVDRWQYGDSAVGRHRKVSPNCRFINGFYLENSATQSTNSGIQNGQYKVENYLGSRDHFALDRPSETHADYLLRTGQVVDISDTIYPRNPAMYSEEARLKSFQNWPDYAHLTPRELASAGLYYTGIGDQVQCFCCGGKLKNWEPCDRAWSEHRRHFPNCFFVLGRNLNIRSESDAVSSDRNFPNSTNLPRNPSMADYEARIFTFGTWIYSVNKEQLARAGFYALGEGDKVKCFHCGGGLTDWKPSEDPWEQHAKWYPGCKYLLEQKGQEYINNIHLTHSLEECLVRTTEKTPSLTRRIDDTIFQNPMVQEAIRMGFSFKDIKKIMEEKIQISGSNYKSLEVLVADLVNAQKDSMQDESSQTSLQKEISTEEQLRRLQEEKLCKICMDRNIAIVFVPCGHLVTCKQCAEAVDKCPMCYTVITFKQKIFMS
SMILES,z-score [1],z-score [2],z-score [3],z-score [4],z-score [5],z-score [6],z-score [7],z-score [8],z-score [9],z-score [10],z-score [11],z-score [12],z-score [13],composite z-score [14],z-score [15],z-score [16],z-score [17],z-score [18],z-score [19],composite z-score [20]
COC(=O)CC=C[C@@H](C)[C@@H](C=NOCC[C@@H]1C=C[C@H](OC(C)=O)[C@@H](COC(C)=O)O1)OC,1.29,-0.0264,0.436,-0.616,0.238,-0.514,-0.43 (inactive),-0.133,-0.324,-0.393 (inactive),-0.269,0.557 (inactive),-0.104 (inactive),0.558 (inactive),-0.242 (inactive),0.47 (inactive),0.157 (inactive),0.138 (inactive),-0.325,0.0506
COC(=O)CC=C[C@@H](C)[C@@H](C=NOC[C@H]1O[C@H](c2ccccc2)C=C[C@@H]1Oc1ccc(OC)cc1)NS(=O)(=O)c1ccc(C)cc1,-1.31,-0.486,-0.43,-1.7,-1.2,0.0495,-1.06 (inactive),0.689,-0.077,-0.374 (inactive),-0.659,0.642 (inactive),-0.0907 (inactive),0.0727 (inactive),-0.0781 (inactive),0.0674 (inactive),-1.01 (inactive),-0.913 (inactive),-0.189,-0.167
CO[C@H]1COC(=O)CC=C[C@H](C)[C@@H](OC)COC(=O)[C@@H](C)COC(=O)CC=C[C@@H]1C,-0.0895,1.19,0.389,0.242,0.21,0.429,0.673 (inactive),-0.296,1.01,0.455 (inactive),-0.0033,-1.2 (inactive),0.277 (inactive),0.151 (inactive),-0.92 (inactive),-0.288 (inactive),0.224 (inactive),-0.979 (inactive),0.721,-0.142
C[C@@H]1C=CCC(=O)OC[C@H]2O[C@@H](C=C[C@@H]2O)[C@H](C)C=CCC(=O)OC1,0.164,-0.0309,1.37,0.35,0.72,0.909,1.27 (inactive),-0.0914,1.21,-0.976 (inactive),-0.444,-1.03 (inactive),0.324 (inactive),-0.793 (inactive),0.565 (inactive),-2.26 (inactive),0.577 (inactive),0.205 (inactive),-0.667,-0.0826
O=C(NN=C1C[C@@H](O)[C@@H](O)[C@@H]2[C@@H]3C(=O)N(C4CCCCC4)C(=O)[C@@H]3CC[C@@H]12)OCc1ccccc1,0.225,0.487,0.621,0.495,-0.697,-0.502,-0.247 (inactive),-0.369,-0.309,-0.24 (inactive),-0.141,-0.922 (inactive),-0.0864 (inactive),-0.223 (inactive),-0.814 (inactive),0.0487 (inactive),0.193 (inactive),0.332 (inactive),-0.678,-0.505
COc1ccc(O[C@@H]2[C@H](O)CO[C@@H]2C=Cc2ccccc2)cc1,0.069,1.72,-0.0757,-2.82,-1.1,1.11,0.6 (inactive),0.132,0.322,-0.548 (inactive),-0.489,-2.44 (inactive),0.995 (inactive),-3.01 (inactive),0.815 (inactive),-0.614 (inactive),-1.16 (inactive),-1.93 (inactive),0.54,0.0975
CCN1C(=O)[C@H]2[C@H]3[C@H](O)[C@H](O)CC(=NNC(=O)OCc4ccc(OC)cc4)[C@@H]3CC[C@H]2C1=O,-0.241,-0.0397,-0.112,0.0505,-0.788,-0.586,-0.66 (inactive),-0.232,-0.0402,0.247 (inactive),-0.295,0.303 (inactive),-0.938 (inactive),-0.367 (inactive),-0.708 (inactive),-1.33 (inactive),-0.154 (inactive),-0.0457 (inactive),-0.381,-0.0416
CO[C@H]1COC(=O)CCC[C@@H](C)[C@H](OC)COC(=O)[C@@H]2CCCN2C(=O)CC=C[C@@H]1C,-0.395,0.376,0.308,0.149,-0.193,-0.0779,-0.0693 (inactive),-0.0032,-0.87,-0.186 (inactive),-0.145,-0.723 (inactive),0.435 (inactive),-0.44 (inactive),-1.04 (inactive),-1.04 (inactive),-0.367 (inactive),-0.459 (inactive),0.826,-0.135

# Source: PubChem BioAssay
